In all, about 69,000 compounds went through this assay and about 950 (1.4%) showed an effect of 50% or more. Shown is part of a subset that was picked to be rich in strong results.
system: Mycobacterium tuberculosis; test: Cornell M. t heat shock assay; assay type: functional, organism-based; parameters: dose or concentration left out as unconfirmed; also: in the data most compounds retested in dose-response had high values

SMILES | Percent Effect [%]
Cc1oncc1C(=O)N1CC[C@@H]2[C@@H]1CC(=O)N2Cc1cccnc1.O=C(O)C(F)(F)F | 26.27
O=C(Cc1c[nH]c2ccccc12)N1CCN(C(=O)c2ccoc2)CC1 | 3.224
CNC(=O)CN1CCOCC2(CCCN(Cc3ccc(F)cc3)C2)C1.O=C(O)C(F)(F)F.O=C(O)C(F)(F)F (centres undefined) | -6.144
CC1(C)Cc2cc(-c3cncn3CCNC3CCS(=O)(=O)C3)ccc2O1.Cl (centres undefined) | 8.949
Cc1cc(CN2CCC(CNC(=O)c3nccc4ccccc34)C2)[nH]n1 (centres undefined) | 59.25
COCCn1ccc2cc(C(=O)N3CCN(S(C)(=O)=O)CC3)ccc21 | 72.24
Cn1nnc2c1C(COCc1ccccn1)CN(Cc1ccoc1)C2.O=C(O)C(F)(F)F.O=C(O)C(F)(F)F (centres undefined) | -16.51
Cc1ccc(C(C)NCCc2nccn2Cc2ccccc2)o1 (centres undefined) | -11.63
Cc1nc(Nc2cnccn2)cc(C2CN(C(C)C)C2)n1.O=CO | -9.635
CNC(=O)[C@@]12CCO[C@@H]1CCN(S(=O)(=O)c1cccnc1)C2.O=C(O)C(F)(F)F | 3.091
CCN(CC)Cc1nc2c(o1)CN(S(=O)(=O)c1cccs1)C2.O=C(O)C(F)(F)F | 10.46
COc1ccc(-c2nc(CN3CCCC(OC)C3)c(C)o2)c(F)c1 (centres undefined) | 93.73
Br.Cc1cccc(N(CC(=O)c2ccccc2)C2=NCCCCC2)c1 | 15.52
N#CCCN(Cc1cccnc1)C(=O)c1ccc(OCC2CC2)cc1 | 6.663
O=C(NC1CCCC1)c1nc2c(o1)CN(C(=O)CO)C2 | 10.14
Fc1ccc(CN2CCC3(CC2)CCN(c2ncccn2)CC3)cc1.O=C(O)C(F)(F)F.O=C(O)C(F)(F)F | -1.526
CC(=O)N(Cc1noc(C2CC2)n1)C1CCN(Cc2ccncc2)C1 (centres undefined) | -2.088
CN(C)C(=O)[C@@H]1C[C@@H]2CCN(C3CCOCC3)C[C@H]2O1.O=C(O)C(F)(F)F | -21.42
O=C1CSc2ccccc2N1CC(=O)N1CCCCC1c1nccs1 (centres undefined) | 95.25
CN(C)C(=O)c1nc2c(s1)CCCN2Cc1ccccc1 | 1.043
COCCN(CC1CC1)c1nc(CCN)nc2sc(C)c(C)c12 | 9.263
O=C(O)C(F)(F)F.O=C(c1cscn1)N1CCc2ncnc(-c3cccnc3)c2CC1 | -9.91
CO[C@H]1COCCN(Cc2c[nH]c3ccccc23)C1 | 82.59
Cc1cccc(CN2CCc3nnc(Cn4cccc4)n3CC2)n1.O=C(O)C(F)(F)F | -14.44
Cn1cc(C2CC(=O)NC23CCN(Cc2cccc(F)c2)CC3)cn1.O=C(O)C(F)(F)F (centres undefined) | -23.11

SMILES | Percent Effect [%]
Cc1cc(NC(=O)C(C)C)n(-c2nc(C)c(C)c(=O)[nH]2)n1 | 104.4
O=C(NC1CC1)c1cnc(-c2noc3cc(N4CCCCC4)ccc23)s1 | -8.735
COc1ccc(CN2CCCC(N3CCCC3)C2)cc1Cn1cncn1 (centres undefined) | -42.58
COCCC(=O)NC1CCN(CC2(c3cccc(F)c3)CCCC2)CC1.Cl | 23.79
CCOc1ccc(Br)cc1C1CCCCN1.Cl (centres undefined) | 18.96
O=C(O)C(F)(F)F.O=C(O)C(F)(F)F.c1ccc(CO[C@@H]2CC[C@H]3[C@H]2OCCN3Cc2ccsc2)nc1 | -28.68
NC(CC1CCCC1)c1ccc(Oc2ccccc2)cc1 (centres undefined) | 102.825
O=C(NCC1CC1)Nc1cnc2cc(Cl)ccc2c1O | -11.98
Fc1cnc(N2CCCC3(CCN(Cc4ccco4)C3)C2)nc1.O=C(O)C(F)(F)F.O=C(O)C(F)(F)F (centres undefined) | -39.88
Fc1ccc(F)c(CN2CCC(c3cnccn3)CC2)c1 | -4.596
O=C(O)C(F)(F)F.O=C(O)C(F)(F)F.c1ccc(CN2CCn3c(Cn4cncn4)cnc3C2)nc1 | 0.3776
Cc1ccc(CN2CCn3c(COc4cccnc4)cnc3C2C)o1.O=C(O)C(F)(F)F.O=C(O)C(F)(F)F (centres undefined) | 17.82
CCOCC1CN(C(=O)N(C)C)Cc2nnn(CC3CC3)c21 (centres undefined) | 1.23
CN(C)c1nc(N)nc(CN2CCCC2c2cccs2)n1 (centres undefined) | 97.97
Cc1oc(-c2ccc(Cl)cc2)nc1C(=O)NC1=NCCS1 | 105.8
Clc1ccc(OCCNCCn2cccn2)cc1 | -6.93
CCOC[C@]12COC[C@H]1CN(Cc1ccc3c(c1)OCO3)C2.O=C(O)C(F)(F)F | 12.44
CS(=O)(=O)N1C[C@H]2CC[C@@H]1CN(Cc1ccncc1)C2 | -0.4425
O=C(O)C(F)(F)F.c1cnc(N2Cc3nccn3CC(COc3cccnc3)C2)nc1 (centres undefined) | -4.281
COCCN1CCC2(CCN(c3ncccn3)CC2)C1=O.O=C(O)C(F)(F)F | -21.42
O=C(O)CCC(=O)N1CCC(c2noc3cc(F)ccc23)CC1 | 69.92
CCc1[nH]c2c(CNc3cnccn3)cc(F)cc2c1C | 27.04
CCCS(=O)(=O)N1C[C@@H](Oc2ncccc2F)[C@H]2OCCC[C@H]21.O=C(O)C(F)(F)F | -14.35
COc1cc(C(=O)NCc2ccc3c(c2)CCCN3C)cc(OC)c1Br | -0.1722
Cc1nn(C)c(C)c1S(=O)(=O)N1CC[C@H]2O[C@@H](C)C[C@H]2C1.O=C(O)C(F)(F)F | 4.759

SMILES | Percent Effect [%]
CCCN1CCN(C(=O)Cn2nc(C(F)(F)F)c(Br)c2C2CC2)CC1 | -16.27
O=C(N[C@@H]1CN(Cc2ccoc2)C[C@@H]2CCCO[C@@H]21)C1CCC1 | 51.5
Cc1[nH]c2ccccc2c1CCNc1ncnc2c1CCNCC2 | 1.152
CN(Cc1ncc(C(C)(C)C)o1)CC1CCCN1c1cccnn1 (centres undefined) | 66
Cc1cnn(CC2CCCCN2Cc2nccn2CC(F)(F)F)c1 (centres undefined) | 52.97
CCCC(O)CN1CCC(=O)N(CC)Cc2cc3c(cc21)OCO3 (centres undefined) | 53.46
CN(C)[C@@H]1CCN(C(=O)Cc2ccc(F)cc2)[C@H]1Cc1cnn(C)c1.O=C(O)C(F)(F)F | 10.95
CS(=O)(=O)NCc1cn2c(n1)CN(Cc1cccnc1)CC2.O=C(O)C(F)(F)F.O=C(O)C(F)(F)F | 42.6
CCCn1ncc(-c2ccnc(NC3CC(C)(C)NC(C)(C)C3)n2)c1C | -32.44
Cn1nc(CNC(=O)c2ccc(OC(F)(F)F)cc2)c2c1CCOC2 | -19.12
Cc1nc(C)n(CC2CCCN2CC(=O)Nc2cc(C(C)C)no2)n1 (centres undefined) | -40.94
COCCN1CCOCC2(C1)CN(C(=O)c1conc1C)CCO2.O=C(O)C(F)(F)F (centres undefined) | 15.5
CN(C)[C@@H]1CCN(C(=O)c2cccc(C#N)c2)[C@H]1Cc1cnn(C)c1.O=C(O)C(F)(F)F | 5.533
COCC1N(C(=O)c2ccco2)[C@H]2CC[C@]1(O)CC2 (some centres undefined) | 16.02
Cc1ccc2[nH]c(CN(C)Cc3ccccc3C(=O)O)nc2c1 | -3.354
COc1cccc(Nc2nc(C3CCNCC3)c3ccccn23)c1.Cl | 10.85
COc1cc(-c2ccc(F)c3c2OC(CN)C3)cc(OC)c1OC (centres undefined) | -5.435
Cc1cnn(C2CN(Cc3nc4cc(Cl)ccc4n3C)C2)c1 | 84.58
Cc1ccccc1C1CCN(CCn2cc(-c3cccc(O)c3)nn2)C1 (centres undefined) | 72.96
Cc1nc(CN2C[C@@H]3CN(C(=O)c4cccn4C)C[C@@H]3C2=O)cs1.O=C(O)C(F)(F)F | -10.46
CCc1nnc(CN(C)c2nc(C(C)C)nc3c2cnn3C)o1 | 106.1
O=C(O)C(F)(F)F.O=C(c1ccoc1)N1CC[C@@H](N2CCOCC2)[C@@H]1Cc1ccccc1 | -25.18
CN1CCN(C(=O)c2cnsn2)c2ccc(F)cc21 | 82.14
CCN(CC)C(=O)Cn1c(-c2ccc(Cl)cc2)nc(C)c(CCO)c1=O | 69.66
Cc1nc(NCc2ccc(C)o2)cc(C2CCNCC2)n1 | -22.33

SMILES | Percent Effect [%]
CNc1cc(C)nc(NCc2cc(C)cc3c(C)c(C)[nH]c23)n1 | 35.24
CN(Cc1cccnc1)[C@@H]1CN(C(=O)c2ccno2)[C@@H]2CCCO[C@H]12.O=C(O)C(F)(F)F.O=C(O)C(F)(F)F | 0.2387
Cc1cc(NC(=O)Cn2nc(C)c(C#N)c2N)ccc1Br | -21.12
Cc1ccc(O[C@@H]2C[C@H]3CN(Cc4nccn4C)CCN3C2)cc1.O=C(O)C(F)(F)F.O=C(O)C(F)(F)F | -24.79
COC(=O)c1cccc(S(=O)(=O)Nc2ncc(C)s2)c1 | 1.16
CCc1onc(C)c1C(=O)N1CCN(c2ncc3c(n2)CCOC3)CC1.Cl | -10.25
Br.Cc1ccc(C(=O)CN(C2=NCCCCC2)c2ccccc2)cc1 | 26.5
O=C(O)C(F)(F)F.O=C(O)C(F)(F)F.O=C1COC2(CCN(CC3CCOCC3)CC2)CN1Cc1ccccn1 | -24.93
COc1c(C2CCCN2CC(=O)Nc2cc(C)no2)c(C)nn1C (centres undefined) | 8.972
CCNc1ncc2c(n1)CN(c1cccc(OC)c1)C2=O | 4.456
Cc1ccn(-c2ccccc2NCc2ccccn2)n1 | 31.75
CCc1ccc(C(=O)N2CCN(CC(C)O)CC2)o1 (centres undefined) | 14.22
O=C(O)C(F)(F)F.O=C(c1cccc(F)c1)N1C[C@H]2CN(Cc3ccccn3)C[C@H]2C1 | -10.41
Cc1nccc(NCc2cncc3c2CCN(CCN(C)C)C3)n1 | 3.393
Cc1oncc1C(=O)N[C@@H]1CN(Cc2ccoc2)C[C@@H]2CCCO[C@@H]21.O=C(O)C(F)(F)F | 44.61
CCCN(C(=O)c1ccccn1)c1nc2c(s1)CCc1c-2cnn1C | 103.2
NCC(c1ccccc1)N1CCc2sccc2C1 (centres undefined) | 4.411
CC(NCCc1nccn1Cc1ccccc1)c1cccs1 (centres undefined) | 34.94
CC(CN1CCOCC1)n1cncc1-c1ccc2c(c1)CCCN2C.Cl (centres undefined) | -23.4
COc1ccc(CN2CCN(c3ncc(Cl)cn3)CC2)cc1 | -15.93
CC(=O)c1ccc(Nc2nc(N)nc3c2nc(C)n3C)cc1 | 10.63
O=C(c1ccco1)N1CCc2ncnc(NCc3ccccn3)c2CC1 | 44.89
CCOc1ccc2nc(CN3CCC(CNC(C)=O)C3)ccc2c1 (centres undefined) | 3.715
O=C(O)C(F)(F)F.O=C(O)C(F)(F)F.O=C1Nc2ccccc2C12CCN(Cc1ccccn1)CC2 | -17.02

Source: ChEMBL document CHEMBL3988442, “University of Dundee, Small-Polar-MMV Screening Library” (2021)
